Source: PubChem BioAssay
These entries were drawn from the full list.
aSyn 5UTR act: Activators working through SNCA 5'UTR binding (MLPCN); 300,000 tested, 7.1% active; alpha-synuclein 5'UTR reporter, activators screen; AID 1814; activity score, % (tested at 7.5 µM), hits read low; in the data active means activity score below about -60%
Each line names hits and unclear results; the compound was inactive in the other large screens.

O=C(N/N=C/c1ccc2nccnc2c1)c1ccccc1O	aSyn 5UTR act -149.8
O=C(Nc1ccccc1C(F)(F)F)c1cc(-c2ccccc2O)on1	aSyn 5UTR act -141
COC(=O)N1N=C(c2ccccc2)CC1(O)C(F)(F)F (stereo not given)	aSyn 5UTR act -64.7
Cc1cc(NC(=O)c2cccc(Oc3ccccc3)c2)n[nH]1	aSyn 5UTR act -109
CCOC(=O)N/C(N)=N/c1nc2ccccc2s1	aSyn 5UTR act -116
O=[N+]([O-])c1cccc(/C([O-])=C(/C(=S)Nc2ccccc2)[n+]2ccccc2)c1	aSyn 5UTR act -105
O=C(NC12CC3CC(CC(C3)C1)C2)c1ccc([N+](=O)[O-])o1	aSyn 5UTR act -200
CCOc1ccc(-c2cc(C(=O)OC)[nH]n2)cc1	aSyn 5UTR act -103.2
COc1ccc(C(=O)/C=C/C(=O)N(CC(=O)NC2CCCCC2)Cc2ccccc2)c(O)c1	none
Cc1cc(C)c2cc(CN(CC3CCCO3)S(=O)(=O)c3ccc4c(c3)OCCO4)c(=O)[nH]c2c1 (stereo not given)	aSyn 5UTR act -94
c1ccc(OCCSc2nnnn2C2CCCCC2)cc1	aSyn 5UTR act -122
Cc1cccc(/C(N)=N/OC(=O)CCc2ccccc2)c1	aSyn 5UTR act -156.6
CC(C)(C)C(=O)NC(=S)NNC(=O)c1ccc(-c2ccccc2)cc1	none
Cc1ccsc1C(=O)N/N=C/c1ccc2c(c1)OCO2	aSyn 5UTR act -99
CCCCSc1ncc(C(=O)OCC)c(N)n1	aSyn 5UTR act -140
CCc1ccc(NC(=S)Nc2cc(C(=O)O)ccc2N2CC3CC(C2)c2cccc(=O)n2C3)cc1 (stereo not given)	aSyn 5UTR act -114
COc1ccc(OC)c(-c2cc(C(=O)NCc3ccco3)no2)c1	aSyn 5UTR act -69
CCC(=O)Nc1cccc(NC(=S)NC(=O)c2cccs2)c1	aSyn 5UTR act -161
Nc1c(C(=O)O)cnc2c(-c3ccc(Cl)cc3)cnn12	aSyn 5UTR act -72
c1ccc(Nc2ccnc(Nc3ccccc3)n2)cc1	aSyn 5UTR act -100
Cc1ccc(Nc2cc(C)nc(-c3ccccc3O)n2)cc1	aSyn 5UTR act -115.9
Brc1ccccc1C1CC(c2ccccc2)=Nc2ccccc2N1 (stereo not given)	aSyn 5UTR act -203
O=C(CN1C(=O)c2ccccc2S1(=O)=O)c1cccc(Br)c1	none
Cc1cccc(/C(N)=N/OC(=O)c2ccoc2C)c1	aSyn 5UTR act -116.5
O=c1[nH]c(Cc2cccs2)nc2scc(-c3ccc(Cl)cc3)c12	aSyn 5UTR act -77
COc1cccc(C(=O)NCc2ccc(-c3nc4ccccc4s3)cc2)c1	aSyn 5UTR act -109
CCc1ccc2c(c1)[C@]1(C(=O)N2)[C@@H]2C(=O)N(Cc3ccccc3)C(=O)[C@@H]2[C@@H]2CCCN21	aSyn 5UTR act -77.8
O=C(Oc1ccc(-c2ccccc2)cc1)N1CCCCC1	aSyn 5UTR act -169
C/C(=N\NC(=O)c1c([N+](=O)[O-])c(C)nn1C)c1ccc(NC(=O)C2CCCC2)cc1	none
O=c1/c(=C\c2ccc3c(c2)OCO3)sc2n1CCCN=2	aSyn 5UTR act -83
COc1cc2c(cc1NCc1ccccn1)oc1ccccc12	aSyn 5UTR act -154
COCCNC(=O)Cn1nc(-c2ccccc2OC)ccc1=O	aSyn 5UTR act -62
COc1ccc(C(=O)NC(=S)NNC(=O)c2cnccn2)cc1OC	none
N#C/C(=C/c1ccc(N2CCOCC2)o1)c1ccc(Cl)cc1	aSyn 5UTR act -286
Cc1cc(OCC(=O)N(C)Cc2ccccc2)ccc1Br	aSyn 5UTR act -68
COc1ccc(/C=C(/C(=O)c2cccs2)N2C=CC=CC2=C(C#N)C#N)cc1	aSyn 5UTR act -102
CCOC(=O)c1c(C)[nH]c(C(=O)Nc2ccc3c(c2)OCO3)c1C	aSyn 5UTR act -99.4
Cc1ccc2nc(SCC(=O)c3ccc(O)cc3O)[nH]c2c1	aSyn 5UTR act -220
COc1ccc(C)cc1NC(=O)CSc1nnc(-c2ccc(C)cc2)o1	aSyn 5UTR act -109
CC1(C)CNC(=O)c2sc(NC(=O)c3ccccc3)nc2C1	aSyn 5UTR act -154.9
O=C(Nc1c2c(nn1-c1ccc(F)cc1)CS(=O)(=O)C2)C1CCCC1	aSyn 5UTR act -62
CCOCC(=O)Nc1ccc(Br)c(C)c1	aSyn 5UTR act -120
CO/N=C/CC(=O)c1cnc(-c2ccc(Cl)cc2)s1	aSyn 5UTR act -79
Cc1cc(C)nc(NC(=S)Nc2ccc(F)cc2F)c1	aSyn 5UTR act -62
COC(=O)c1ccc(-c2ccc(/C=N/N3C(=O)C4C5C=CC(C6CC56)C4C3=O)o2)cc1 (stereo not given)	aSyn 5UTR act -100
CCc1cc(C(=O)NNC(=S)NC2CCCCC2)cs1	aSyn 5UTR act -87
COc1ccccc1/C=C/C(=O)NCCC1=CCCCC1	aSyn 5UTR act -149.9
CC(=O)c1ccc(NC(=O)Nc2ccc3c(c2)nc(C)n3C)cc1	aSyn 5UTR act -147.8
Cc1cc(-c2nc(-c3ccncc3)no2)ccc1[N+](=O)[O-]	aSyn 5UTR act -166
Cc1cccc2nc(COc3ccc4ccccc4c3Br)cn12	aSyn 5UTR act -203
COc1ccc(Nc2oc(COc3ccc(Cl)cc3)nc2C#N)cc1	none
Cc1cc(C)c2cccc(NC(=S)NC(=O)c3ccccc3)c2n1	aSyn 5UTR act -76.4
O=C(Nc1ccc(N2CCCC2)c(Cl)c1)c1ccc2c(c1)OCCO2	aSyn 5UTR act -77.6
COc1ccc2c(c1)C(=O)/C(=C/C=C/c1ccccc1)CC2	aSyn 5UTR act -115
Cc1ccc(NC(=O)c2oc3ccccc3c2NC(=O)C2CCCO2)cc1C (stereo not given)	aSyn 5UTR act -168.8
CC(C)Oc1ccccc1C1CC(=O)Nc2cc3c(cc21)OCO3 (stereo not given)	none
CCc1ccc(OCC(=O)O/N=C(\N)c2ccncc2)cc1	aSyn 5UTR act -99
COc1ccc(/C=N/NC(=O)c2ccc[nH]2)cc1	aSyn 5UTR act -147
CC(C)n1cc(CN2CCCC(C(=O)Nc3cccc(-c4cc5ccccc5[nH]4)c3)C2)cn1 (stereo not given)	none
CCOc1ccccc1-c1nc(-c2ccc(C)nc2OC)no1	aSyn 5UTR act -207.0
Cc1ccc(CNC(=O)c2ccc3c(=O)c(O)c(-c4ccc(C)cc4)[nH]c3c2)cc1	none
Cc1ccc(-c2nnc(NC3CCCC3)s2)cc1	aSyn 5UTR act -142.8
CCN(CC)c1ccc(NC(=O)Nc2ccccc2C(F)(F)F)cc1	aSyn 5UTR act -80
CCNc1nc(-c2ccc(OC(F)F)cc2)c(C)s1	aSyn 5UTR act -72.0
CCN(CC)CCCNC(=O)c1cc2c(=O)n(CC)c3ccccc3c2s1	aSyn 5UTR act -107.5
O=C(Nc1ccccn1)c1onc2c1CCCC2	none
O=C(CCCc1ccccc1)c1ccc2c(c1)OCCO2	none
CNS(=O)(=O)c1ccc(NC(=S)Nc2ccc3c(c2)OCO3)cc1	aSyn 5UTR act -129
COc1ccc(-c2csc(NC(=O)COC(=O)c3ccco3)n2)cc1	aSyn 5UTR act -140
COc1ccc(-c2ccc(-c3noc(-c4ccco4)n3)c(OC)n2)cc1	aSyn 5UTR act -126
O=C(N/N=C/c1cccs1)c1cccc(NC(=O)c2ccc(Cl)cc2)c1	none
O=C(Nc1ccc(Br)cc1F)c1ccc2nsnc2c1	aSyn 5UTR act -106
Nc1nc2ccccc2n1C(=O)CCc1ccccc1	aSyn 5UTR act -63
CC(=O)NCCOc1ccc2oc3ccccc3c2c1	aSyn 5UTR act -133.0
